{"source": "PubChem BioAssay AID1949", "about": "(Southern Research Institute, 2009)", "note": "The campaign covered roughly 100,000 compounds. About 1,600 (1.6%) were called active. Another 3% or so got no clear call; they are omitted. Not all results are given here. Values without a mark were called inactive. The rule behind the calls is not given here."}
{"experiment": "Mycobacterium tuberculosis H37Rv growth inhibition, cell based, confirmatory dose response (AID 1949);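 for inhibition: bacteria grown 7 days with compound before Alamar blue readout; 0% = untreated bacteria wells and 100% = bacteria with saturating antibiotic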", "settings": "M. tuberculosis H37Rv growth inhibition; stronger effect = higher value"}
{"molecule": "O=C(Nc1nc(-c2ccc(F)cc2)cs1)c1cccc2ccccc12", "inhibition": "32.4%"}
{"molecule": "CCn1c(/C=C/c2ccco2)nc2ccccc21", "inhibition": "inactive"}
{"molecule": "COc1ccc(OC)c(N(CC(=O)Nc2ccccc2SC)S(=O)(=O)c2ccccc2)c1", "inhibition": "13.5%"}
{"molecule": "Cc1ccc(NS(=O)(=O)c2ccc(NS(=O)(=O)c3c(C)cc(C)cc3C)cc2)cc1", "inhibition": "inactive"}
{"molecule": "COc1ccc(NC(=O)c2c(NC(=O)c3ccccc3F)sc3c2CCC3)cc1", "inhibition": "inactive"}
{"molecule": "CCOC(=O)c1ccc(Oc2nc(NCc3ccccc3)nc(N(C)C)n2)cc1", "inhibition": "inactive"}
{"molecule": "COC(=O)CSc1nc(C23CC4CC(CC(C4)C2)C3)cc(C(F)(F)F)c1C#N", "inhibition": "1.01%"}
{"molecule": "CCn1c(CC(=O)Nc2cccc(OC)c2)nnc1SCC(=O)c1ccc(Br)cc1", "inhibition": "inactive"}
{"molecule": "Cc1cccc(NC(=O)c2sc3cccc(Cl)c3c2Cl)c1", "inhibition": "inactive"}
{"molecule": "C=CCN(CC=C)CC(O)Cn1c(C)c(C)c2ccccc21", "note": "(stereo not drawn)", "inhibition": "inactive"}
{"molecule": "CCOC(=O)c1cc(-c2ccccc2)sc1NC(=O)c1ccccc1Br", "inhibition": "inactive"}
{"molecule": "O=C(Nc1c(C(=O)N2CCCCCC2)cnn1-c1ccccc1Cl)c1ccccc1Cl", "inhibition": "inactive"}
{"molecule": "CCCc1ccc(C(C)NC(=O)c2ccc(C)s2)cc1", "note": "(stereo not drawn)", "inhibition": "inactive"}
{"molecule": "O=C(NCCc1ccccc1)Nc1cccc2ccccc12", "inhibition": "inactive"}
{"molecule": "COCCNCCCCOc1ccc(C)cc1[N+](=O)[O-]", "inhibition": "inactive"}
{"molecule": "Cc1ccc(NC(=O)CCc2ccc(S(=O)(=O)NCCc3ccccc3)cc2)cc1C", "inhibition": "inactive"}
{"molecule": "CCOC(=O)N1CCN(C(=O)c2ccc(I)cc2)CC1", "inhibition": "inactive"}
{"molecule": "CC1=C(C(=O)Nc2ccccc2)C(c2ccc(I)cc2)NC(=O)N1", "note": "(stereo not drawn)", "inhibition": "inactive"}
{"molecule": "CCOc1cc(CNC(CC)CO)c(Cl)cc1OCC(N)=O", "note": "(stereo not drawn)", "inhibition": "inactive"}
{"molecule": "OCCNc1nc2ccccc2n1-c1ccccc1", "inhibition": "1.48%"}
{"molecule": "O=C(CCCn1c(=S)[nH]c2ccccc2c1=O)N1CC=C(c2ccccc2)CC1", "inhibition": "inactive"}
{"molecule": "Cc1ccc(C(=O)Nc2ccc(C(=O)NCCCC(=O)O)cc2)o1", "inhibition": "4.21%"}
{"molecule": "CS(=O)(=O)N(CC(=O)Nc1ccccc1Cl)c1cccc([N+](=O)[O-])c1", "inhibition": "inactive"}
{"molecule": "O=C1c2ccccc2C(=O)N1c1nnc(Sc2ccc([N+](=O)[O-])c3cccnc23)s1", "inhibition": "inactive"}
{"molecule": "OC(c1ccccc1)c1nc2ccccc2n1Cc1cccc(Cl)c1", "note": "(stereo not drawn)", "inhibition": "inactive"}
{"molecule": "CC(C)c1ccccc1NC(=O)COc1ccc(-c2ccccc2)cc1", "inhibition": "inactive"}
{"molecule": "COC(=O)C1C(=O)OC(C)(C)C2CCC(C)CC12", "note": "(stereo not drawn)", "inhibition": "inactive"}
{"molecule": "COc1ccc(N2C(=O)CC(N3CCN(CC(=O)NC(C)C)CC3)C2=O)cc1", "note": "(stereo not drawn)", "inhibition": "inactive"}
{"molecule": "CCOC(=O)N1CCN(C(=O)COc2cccc(C)c2C)CC1", "inhibition": "inactive"}
{"molecule": "Cc1c(Cl)cccc1N1CC(O)=C(c2nc3ccccc3s2)C1=N", "inhibition": "3.11%"}
{"molecule": "COC(=O)c1noc(-c2ccc(F)cc2)n1", "inhibition": "inactive"}
{"molecule": "O=S(=O)(NCCC1=CCCCC1)c1ccccc1", "inhibition": "inactive"}
{"molecule": "O=C1OCCC1Sc1nnc(-c2ccc(Br)cc2)o1", "note": "(stereo not drawn)", "inhibition": "inactive"}
{"molecule": "CC(=O)Nc1ccc(NC(=O)C(C)Oc2ccc(Cl)c(C)c2)cc1", "note": "(stereo not drawn)", "inhibition": "inactive"}
{"molecule": "CCOc1ccccc1OCCOCCNCc1ccccc1", "inhibition": "inactive"}
{"molecule": "CCN(C(=O)c1ccccc1Br)c1ccccc1C", "inhibition": "8.56%"}
{"molecule": "Fc1c(F)c(F)c(Cn2ccc(NC(=S)Nc3ccccc3C(F)(F)F)n2)c(F)c1F", "inhibition": "inactive"}
{"molecule": "Cc1nc(SCc2cccc(C(=O)O)c2)nc2c1CCCC2", "inhibition": "inactive"}
{"molecule": "O=C(O)c1ccccc1-c1nc(-c2ccccc2F)no1", "inhibition": "inactive"}
{"molecule": "S=C(NCc1ccccc1)Nc1c(Cl)cccc1Cl", "inhibition": "inactive"}
{"molecule": "CC1(C)CC(=O)CC(C)(C)N1OC(=O)c1ccncc1", "inhibition": "inactive"}
{"molecule": "CCOC(=O)c1ccc(NC(=O)CSc2nnc(-c3ccccc3Cl)n2CC)cc1", "inhibition": "inactive"}
{"molecule": "CCOc1cc(C)c(S(=O)(=O)NCc2cccnc2)cc1C", "inhibition": "inactive"}
{"molecule": "COc1cc(S(=O)(=O)NC2CCCCC2)ccc1Cl", "inhibition": "inactive"}
{"molecule": "CCOC(=O)c1ccc(COC(=O)c2ccc(C=O)cc2)cc1", "inhibition": "2.19%"}
{"molecule": "CCn1c(CNC(=O)c2cccs2)nnc1SCC(=O)Nc1ccc(Br)cc1F", "inhibition": "inactive"}
{"molecule": "CCc1cccc(C)c1NC(=O)CN(c1cccc(Br)c1)S(C)(=O)=O", "inhibition": "inactive"}
{"molecule": "CC(C)CNC(=O)c1ccccc1NC(=O)CCSc1ccccc1", "inhibition": "inactive"}
{"molecule": "O=C1C2C3C=CC(C3)C2C(=O)N1CCC(=O)N1c2ccccc2Sc2ccccc21", "note": "(stereo not drawn)", "inhibition": "inactive"}
{"molecule": "COc1cccc2cc(-c3nnc(SCC(=O)Nc4cccc(SC)c4)n3C)oc12", "inhibition": "1.86%"}
{"molecule": "CCOc1ccc(N(CC(N)=O)S(=O)(=O)c2ccc(OC)c(OC)c2)cc1", "inhibition": "inactive"}
{"molecule": "COC(=O)c1ccc(NC(=O)CN(Cc2ccccc2)S(C)(=O)=O)cc1", "inhibition": "inactive"}
{"molecule": "O=S(=O)(c1cccc(S(=O)(=O)N2CCCC2)c1)N1CCCC1", "inhibition": "inactive"}
{"molecule": "COc1ccc([N+](=O)[O-])cc1NC(=O)C1CC(=O)N=C(N)S1", "note": "(stereo not drawn)", "inhibition": "0.16%"}
{"molecule": "COc1ccc(N(CC(=O)Nc2ccc(F)cc2F)S(=O)(=O)c2ccc(C)c([N+](=O)[O-])c2)cc1", "inhibition": "inactive"}
{"molecule": "O=S(=O)(c1ccccc1)c1ccc(COc2cccc3cccnc23)cc1", "inhibition": "1.33%"}
{"molecule": "COc1ccc(CNC2C3CC4CC(C3)CC2C4)cc1", "note": "(stereo not drawn)", "inhibition": "inactive"}
{"molecule": "COC(=O)c1ccc(SC2CCCCC2)c([N+](=O)[O-])c1", "inhibition": "inactive"}
{"molecule": "C=CCn1c(COc2ccc(C)cc2OCC)nnc1SCC(=O)Nc1cc(C(F)(F)F)ccc1Cl", "inhibition": "1.26%"}
{"molecule": "COc1ccccc1CNC(=S)Nc1ccc(OC)c(OC)c1", "inhibition": "inactive"}
{"molecule": "Cc1cccc2c(N=NC(=O)c3cccnc3)c(O)[nH]c12", "inhibition": "inactive"}
{"molecule": "CC(Sc1ccc(Cl)cc1)C(=O)Nc1ccccc1C(=O)O", "note": "(stereo not drawn)", "inhibition": "inactive"}
{"molecule": "COc1ccccc1OCCCSc1nc2sc(C)c(C)c2c(=O)n1-c1ccccc1", "inhibition": "inactive"}
{"molecule": "Cc1cc(C)c(C#N)c(SCC(=O)Nc2sc3c(c2C#N)CCC3)n1", "inhibition": "inactive"}
{"molecule": "O=C(NCCSC1CCCCC1)c1ccc(-c2ccccc2)cc1", "inhibition": "inactive"}
{"molecule": "CSc1nc(C)c(Oc2ccccc2)c(=O)n1C", "inhibition": "8.91%"}
{"molecule": "CSc1ccc(-c2nnn(CC(=O)Nc3ccc4c(c3)OCO4)n2)cc1", "inhibition": "inactive"}
{"molecule": "COc1cc(/C=C2/SC(=O)N(CC(=O)O)C2=O)cc(OC)c1OC", "inhibition": "inactive"}
{"molecule": "CS(=O)(=O)N(CC(=O)NC1CCCCCC1)c1ccccc1F", "inhibition": "inactive"}
{"molecule": "CCn1c(SCC(=O)Nc2ccc3c(c2)OCO3)nnc1-c1ccccc1", "inhibition": "4.1%"}
{"molecule": "CN(c1cccc(NC(=O)c2ccccc2N(Cc2ccccc2)S(=O)(=O)c2ccccc2)c1)S(C)(=O)=O", "inhibition": "inactive"}
{"molecule": "Cc1ccc(F)cc1NC(=O)CSc1ccc(Br)cc1", "inhibition": "36%"}
{"molecule": "O=C(Oc1ccc2c3c(c(=O)oc2c1)CCC3)c1cccc(Cl)c1", "inhibition": "inactive"}
{"molecule": "Cc1ccc(-c2csc(NC(=O)CSc3ccc(Br)cc3)n2)cc1", "inhibition": "inactive"}
{"molecule": "C=CCOc1ccc(C2C(C(=O)c3cccs3)=C(O)C(=O)N2CCN(CC)CC)cc1OC", "note": "(stereo not drawn)", "inhibition": "inactive"}
{"molecule": "CC(=O)C(C)n1c(=O)oc2ccc(Cl)cc21", "note": "(stereo not drawn)", "inhibition": "0.0633%"}
{"molecule": "Cc1cccc2c1N(C)C(=O)C2(O)CC(=O)c1ccco1", "note": "(stereo not drawn)", "inhibition": "inactive"}
{"molecule": "Cc1ccc(NC(=O)COc2ccc3c(C)c(Cc4ccccc4)c(=O)oc3c2C)cc1", "inhibition": "inactive"}
{"molecule": "CCCCOc1ccc(C2C(C(=O)c3ccco3)=C(O)C(=O)N2CCOC)cc1OC", "note": "(stereo not drawn)", "inhibition": "inactive"}
{"molecule": "CCC(C)n1[nH]c(=O)c2c1NC(=O)CSC2c1ccc(Cl)cc1Cl", "note": "(stereo not drawn)", "inhibition": "2.1%"}
{"molecule": "Cc1ccc(S(=O)(=O)N(C)CC(=O)NCCCc2ccccc2)cc1", "inhibition": "inactive"}
{"molecule": "Cc1ccc(OCCCCCNCCO)cc1C", "inhibition": "inactive"}
{"molecule": "CC(=O)Nc1ccc(S(=O)(=O)Nc2ccc(Cc3ccncc3)cc2)cc1", "inhibition": "inactive"}
{"molecule": "COc1cc(OC)cc(C(=O)Nc2ccc(C(F)(F)F)cc2)c1", "inhibition": "inactive"}
{"molecule": "CSc1cccc(NC(=O)CCSc2ccc(Cl)cc2)c1", "inhibition": "inactive"}
{"molecule": "N#Cc1ccc(Oc2ccc(NC(=O)C3CC=CCC3C(=O)O)cc2)cc1", "note": "(stereo not drawn)", "inhibition": "inactive"}
{"molecule": "CN(C(=O)CN1C(=O)c2ccccc2C1=O)C1CCCCC1", "inhibition": "inactive"}
{"molecule": "COc1ccc(OCCN(C)Cc2ccccc2)cc1", "inhibition": "inactive"}
{"molecule": "Cc1cc(S(=O)(=O)N2CCOCC2)ccc1F", "inhibition": "inactive"}
{"molecule": "COc1ccc(Cl)cc1S(=O)(=O)Nc1ccccc1C", "inhibition": "4.41%"}
{"molecule": "CCN(CC)C(=O)c1ccc(NC(=O)c2ccccc2I)cc1", "inhibition": "inactive"}
{"molecule": "Cc1cc(=O)oc2cc(Oc3nnnn3-c3ccccc3)ccc12", "inhibition": "inactive"}
{"molecule": "CCOc1ccc(NC(=O)Nc2ccc(C)cc2Br)cc1", "inhibition": "inactive"}
